Sampled rows, rich in hits. Any-hit rate of the full collection: about 2.4%.
Platelet DG rel: inhibitors of platelet dense granule secretion, primary screen, cell-based, MLPCN, human platelets; human platelet-rich plasma, SFLLRN dense granule ATP release, luminescence; inhibition, %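 (compounds screened at 7.5 µM in platelet-rich plasma)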; hit rate 0.22% among 300,000; AID 1663, 2009;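 active = mean replicate score, as percent of positive control, at or above 50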
SENP8 block-1: human SENP8 protease inhibitors, primary screen, biochemical, fluorescence, Nedd8 protein substrate, uHTS; hit rate 0.64% among 360,000; recombinant SENP8; inhibition, % at 20 µM; Sentrin-specific protease 8 (Homo sapiens), Q96LD8; in the data active = inhibition mostly above about 40%, no sharp cut-off; inactive = mostly below about 27%
SENP8 block-2: SENP8 protease inhibitors, primary screen, biochemical, luminescence; Sentrin-specific protease 8 (Homo sapiens), Q96LD8; inhibition, % at 10 µM; hit rate 1.2% among 330,000; AID 2540, 2010; purified SENP8, Z-RLRGG-aminoluciferin cleavage; in the data active = inhibition above about 50%
SENP6 inh: SENP6 protease inhibitors, primary screen, biochemical, luminescence, uHTS; inhibition, % at 10 µM; AID 2599, 2010; Recombinant SENP6 catalytic domain, aminoluciferin luminescence; hit rate 1.8% among 330,000;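 active = inhibition above about 50% at the single tested dose, limit read from the data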;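 also: plate controls were DMSO wells with enzyme for no effect and DMSO wells lacking enzyme for full effect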
SENP7 block: SENP7 protease inhibitors, primary screen, biochemical, luminescence, uHTS. hit rate 1.5% among 330,000. recombinant SENP7, Z-RLRGG-aminoluciferin luminescence, 40 min. AID 434973, 2010. inhibition, % at 5 µM. Sentrin-specific protease 7 (Homo sapiens), Q9BQF6;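 active = inhibition above about 50% at the single test dose, limit read from the data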;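 also: plate controls were DMSO with enzyme for no effect and no enzyme buffer wells for full effect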
Target sequence (Q9BQF6 706-1050 limits assumed): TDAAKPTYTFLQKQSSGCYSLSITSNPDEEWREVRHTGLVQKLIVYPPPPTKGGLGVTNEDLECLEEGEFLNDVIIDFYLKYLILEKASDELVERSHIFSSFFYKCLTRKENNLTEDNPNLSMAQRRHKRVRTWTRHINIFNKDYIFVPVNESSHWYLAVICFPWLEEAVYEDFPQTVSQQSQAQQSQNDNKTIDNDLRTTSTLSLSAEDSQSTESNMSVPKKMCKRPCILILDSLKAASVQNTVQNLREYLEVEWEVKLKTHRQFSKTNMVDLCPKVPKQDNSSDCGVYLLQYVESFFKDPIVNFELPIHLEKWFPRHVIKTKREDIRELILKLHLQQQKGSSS
SENP8 inh conf: human SENP8 protease inhibitors, confirmation, biochemical, Nedd8 protein substrate, single concentration; shares compounds with SENP8 block-1; purified SENP8, Nedd8-AMC/pro-Nedd8 cleavage fluorescence, 30 min; inhibition, % at 25 µM; hit rate 15% among 1,400; in the data active = inhibition mostly above about 39%, no sharp cut-off; inactive = mostly below about 34%
The depositor's hits bear a star; i = inactive; x = no result shown.

SMILES | Platelet DG rel | SENP8 block-1 | SENP8 block-2 | SENP6 inh | SENP7 block | SENP8 inh conf
C/C(=C\C(=O)c1ccccc1)Nc1ccc2c(c1)OCO2 | -9.5 | 66.9* | -17.9 | -11.0 | 0.9 | 20.7
CC(C)(C)c1ccc(-c2noc(-c3ccc4c(c3)CCO4)n2)cc1 | -13.3 | 11.6 | -19.6 | -21.2 | 2.3 | x
CCOC(=O)C1CCN(C(=O)c2ccc(OCC(=O)Nc3ccc(OCC)cc3)c(OC)c2)CC1 | -14.7 | 17.7 | -2.5 | -11.6 | -0.1 | x
Cc1cc(Cl)ccc1NNC(N)=S | -14.7 | 60.7* | -7.7 | -13.2 | 14.1 | -8.2
Nc1ccc2c(c1)C(=O)c1ccccc1-2 | 4.2 | 9.7 | -11.3 | -5.7 | -4.6 | x
CCN(N=O)c1ccc(C=C2C=Cc3ccccc32)cc1 | x | 68.8* | x | x | x | 6.6
CCN1CCN(c2ccc(S(=O)(=O)N3CCCCC3)cc2NC(=O)c2cccc(C(F)(F)F)c2)CC1 | 10.0 | 6.0 | -3.0 | -21.1 | 9.9 | x
CCOc1ccc(N(CC(=O)NCc2ccccc2)S(C)(=O)=O)cc1 | 10.5 | 48.1* | 2.4 | -11.0 | 11.0 | 27.6
Cc1cc(C)nc(N2N=C(C(C)(C)C)CC2=O)n1 | -1.0 | 63.4* | -0.3 | 8.4 | -2.9 | 75.5*
CCc1noc(C)c1C(=O)NNC(=O)c1ccccc1F | 5.0 | 7.0 | 4.8 | -8.0 | -1.0 | x
CC(C)C[C@H]1CNC(=O)C(=O)N1CC1CCN(CCc2ccccc2)CC1 | x | 11.7 | x | x | x | x
Cc1nc(N2CCOCC2)nc(Oc2ccccc2F)c1[N+](=O)[O-] | 0.9 | 41.4* | 5.4 | 17.7 | 5.2 | 17.1
O=C(Nc1ccccc1)c1ccc(Nc2c([N+](=O)[O-])cc([N+](=O)[O-])c3ccccc23)cc1 | -3.1 | 55.6* | -5.1 | 9.4 | -4.0 | 30.9
O=C(OCC(=O)N1CCCC1=O)c1nc(Cl)c(Cl)c(Cl)c1Cl | -9.1 | 8.7 | -12.6 | -13.9 | -27.7 | x
C(=Cc1c[nH]c2ccccc12)c1ccc2ccccc2n1 | x | i | x | x | x | x
COc1cc(O)c2c(c1)OC(C)(C)CC2=O | -6.7 | 26.4 | 1.6 | -4.6 | -6.1 | x
O=[N+]([O-])c1cccc(COc2ccccc2CO)c1 | x | 8.4 | x | x | x | x
CCc1ccc(N2C(=O)C(Cl)=C(N3CCOCC3)C2=O)cc1 | 7.4 | 41.1* | -6.7 | -6.3 | 9.0 | 13.4
N#C/C(C(N)=O)=c1/ccc2c(c1)N1C3=C(CCCC3)CC3CCCCC31N=2 (configuration not stated) | 3.5 | x | 10.6 | 10.1 | 0.1 | x
Cc1ccc(C(=O)Nc2c(-c3ccc(Cl)cc3)[nH][nH]c2=O)cc1 | x | 46.7* | x | x | x | 30.4
Nc1c(NCCCN2CCOCC2)c2ccccc2oc1=O | -7.5 | 37.5* | 4.3 | 5.2 | 0.5 | -6.5
Cc1ccccc1N1Cc2ccccc2C1=O | x | 9.9 | x | x | x | x
Cc1cccc(N2C(=O)Cc3ccccc3C2=O)c1 | -4.9 | 82.4* | 20.1 | 30.5 | 23.5 | 43.2
CCOC(=O)C1CCN(S(=O)(=O)c2ccc(-c3cc(C(F)(F)F)n(C)n3)s2)CC1 | 3.0 | 51.7* | -1.6 | -9.3 | -0.5 | 35.3
CS(=O)(=O)c1ccc(NC(=O)CCCc2nc3ccccc3c(=O)[nH]2)cc1 | -15.1 | 53.9* | -6.4 | 2.7 | -9.0 | 19.2
CCOC(=O)c1nc(NNC(=O)c2ccc([N+](=O)[O-])cc2)sc1C | 4.0 | 41.0* | -1.6 | 20.0 | 4.9 | 2.3
O=c1ccc(NS(=O)(=O)c2ccccc2Cl)cn1Cc1ccc(Cl)c(Cl)c1 | -5.5 | 39.0* | 10.1 | 21.3 | 9.7 | -6.6
Cc1[nH][nH]c(=O)c1C(c1ccc(-c2cccc(Cl)c2)o1)c1c(C)[nH][nH]c1=O | 4.1 | 78.6* | 20.1 | 42.6 | 10.3 | 85.2*

Compound activity: PubChem BioAssay, several laboratories
